Columns and labels:
Settings in all cases: concentration: 1 μM, replicates: in singlicate; n = 1
[1] = test system: T1, RSK1(Kin.Dom.2-C-terminal)
T1 construct: gene RPS6KA1

[2] = test system: T2, RSK2(Kin.Dom.1-N-terminal)
T2 construct: gene RPS6KA3

[3] = test system: T3, RSK2(Kin.Dom.2-C-terminal)
T3 construct: gene RPS6KA3

[4] = test system: T4, RSK3(Kin.Dom.1-N-terminal)
T4 construct: gene RPS6KA2

[5] = test system: T5, RSK3(Kin.Dom.2-C-terminal)
T5 construct: gene RPS6KA2

[6] = test system: T6, RSK4(Kin.Dom.1-N-terminal)
T6 construct: gene RPS6KA6

[7] = test system: T7, RSK4(Kin.Dom.2-C-terminal)
T7 construct: gene RPS6KA6

S6K1 = test system: S6K1
SBK1 = test system: SBK1
SGK2 = test system: SGK2
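Further: KINOMEscan kinase panel screen.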

## COC(=O)C(NC(=O)NC1CCN(c2ccnc(Nc3ccc(F)cc3)n2)C1)c1ccccc1 (centres unmarked) [GSK1379712]
[1]
  %Inh: 18%
[2]
  %Inh: 0%
[3]
  %Inh: 38%
[4]
  %Inh: 0%
[5]
  %Inh: 11%
[6]
  %Inh: 0%
[7]
  %Inh: 7%
S6K1
  %Inh: 0%
SBK1
  %Inh: 8%
SGK2
  %Inh: 8%

## COc1cccc(C2=C(Nc3cc(Cl)c(O)c(Cl)c3)C(=O)NC2=O)c1 [SB-390767]
[1]
  %Inh: 0%
[2]
  %Inh: 11%
[3]
  %Inh: 37%
[4]
  %Inh: 0%
[5]
  %Inh: 0%
[6]
  %Inh: 0%
[7]
  %Inh: 0%
S6K1
  %Inh: 20%
SBK1
  %Inh: 0%
SGK2
  %Inh: 11%

## Cc1ccc(NC(=O)Nc2ccc(Cl)c(C(F)(F)F)c2)cc1-c1ccc(C(=O)Nc2ccncc2)cc1 [GSK1398470]
[1]
  %Inh: 3%
[2]
  %Inh: 5%
[3]
  %Inh: 0%
[4]
  %Inh: 9%
[5]
  %Inh: 14%
[6]
  %Inh: 2%
[7]
  %Inh: 22%
S6K1
  %Inh: 15%
SBK1
  %Inh: 64%
SGK2
  %Inh: 0%

## COc1ccc(Nc2nccc(N3CCC(NC(=O)C(C)c4ccc(Cl)cc4)C3)n2)cc1 (centres unmarked) [GSK1379735]
[1]
  %Inh: 0%
[2]
  %Inh: 5%
[3]
  %Inh: 7%
[4]
  %Inh: 14%
[5]
  %Inh: 0%
[6]
  %Inh: 0%
[7]
  %Inh: 7%
S6K1
  %Inh: 2%
SBK1
  %Inh: 0%
SGK2
  %Inh: 11%

## O=C(Nc1n[nH]c2nc(-c3cccs3)c(Br)cc12)C1CC1 [SB-735297]
[1]
  %Inh: 0%
[2]
  %Inh: 22%
[3]
  %Inh: 0%
[4]
  %Inh: 0%
[5]
  %Inh: 0%
[6]
  %Inh: 98.9%
[7]
  %Inh: 20%
S6K1
  %Inh: 22%
SBK1
  %Inh: 11%
SGK2
  %Inh: 27%

## CCn1c(-c2c(N)noc2C)nc2cnccc21 [SB-737856]
[1]
  %Inh: 0%
[2]
  %Inh: 16%
[3]
  %Inh: 8%
[4]
  %Inh: 15%
[5]
  %Inh: 0%
[6]
  %Inh: 0%
[7]
  %Inh: 22%
S6K1
  %Inh: 0%
SBK1
  %Inh: 15%
SGK2
  %Inh: 0%

## O=C1NC(=O)C(c2ccc(Cl)cc2)=C1Nc1cccc(Cl)c1 [SB-317651]
[1]
  %Inh: 0%
[2]
  %Inh: 23%
[3]
  %Inh: 0%
[4]
  %Inh: 18%
[5]
  %Inh: 23%
[6]
  %Inh: 0%
[7]
  %Inh: 13%
S6K1
  %Inh: 36%
SBK1
  %Inh: 0%
SGK2
  %Inh: 6%

## COc1ccc(CSc2nnc(-c3ccc4ncsc4c3)o2)cc1C(F)(F)F
[1]
  %Inh: 0%
[2]
  %Inh: 0%
[3]
  %Inh: 0%
[4]
  %Inh: 0%
[5]
  %Inh: 0%
[6]
  %Inh: 0%
[7]
  %Inh: 9%
S6K1
  %Inh: 0%
SBK1
  %Inh: 0%
SGK2
  %Inh: 0%

## Cc1ccc(NC(=O)Nc2ccccc2F)cc1-c1ccc(C(=O)Nc2ccncc2)cc1 [GSK1398477]
[1]
  %Inh: 0%
[2]
  %Inh: 9%
[3]
  %Inh: 6%
[4]
  %Inh: 20%
[5]
  %Inh: 0%
[6]
  %Inh: 0%
[7]
  %Inh: 14%
S6K1
  %Inh: 13%
SBK1
  %Inh: 28%
SGK2
  %Inh: 0%

## O=C(Nc1n[nH]c2nc(-c3ccco3)c(Br)cc12)C1CCN(Cc2ccccc2)C1.O=C(O)[C@H](O)[C@@H](O)C(=O)O (centres unmarked) [SB-742034]
[1]
  %Inh: 0%
[2]
  %Inh: 35%
[3]
  %Inh: 0%
[4]
  %Inh: 6%
[5]
  %Inh: 0%
[6]
  %Inh: 16%
[7]
  %Inh: 12%
S6K1
  %Inh: 23%
SBK1
  %Inh: 19%
SGK2
  %Inh: 27%

## COc1ccc(Nc2nccc(N3CCC(NC(=O)c4cc5ccccc5s4)C3)n2)cc1 (centres unmarked) [GSK1379738]
[1]
  %Inh: 4%
[2]
  %Inh: 10%
[3]
  %Inh: 4%
[4]
  %Inh: 1%
[5]
  %Inh: 0%
[6]
  %Inh: 0%
[7]
  %Inh: 0%
S6K1
  %Inh: 0%
SBK1
  %Inh: 2%
SGK2
  %Inh: 0%

## O=c1cc(N2CCOCC2)nc2n(Cc3cccc(Cl)c3Cl)c3ccccc3n12 [GSK2299009]
[1]
  %Inh: 5%
[2]
  %Inh: 19%
[3]
  %Inh: 53%
[4]
  %Inh: 4%
[5]
  %Inh: 0%
[6]
  %Inh: 0%
[7]
  %Inh: 5%
S6K1
  %Inh: 14%
SBK1
  %Inh: 28%
SGK2
  %Inh: 37%

## Cc1ccc(NC(=O)Nc2ccc(Cl)cc2)cc1-c1ccc(C(=O)Nc2ccncc2)cc1 [GSK1398472]
[1]
  %Inh: 0%
[2]
  %Inh: 2%
[3]
  %Inh: 6%
[4]
  %Inh: 15%
[5]
  %Inh: 0%
[6]
  %Inh: 0%
[7]
  %Inh: 20%
S6K1
  %Inh: 8%
SBK1
  %Inh: 19%
SGK2
  %Inh: 8%

## CC(=O)c1cccc(NC(=O)NC2CCN(c3ccnc(Nc4ccc(F)cc4)n3)C2)c1 (centres unmarked) [GSK1379710]
[1]
  %Inh: 14%
[2]
  %Inh: 0%
[3]
  %Inh: 30%
[4]
  %Inh: 17%
[5]
  %Inh: 6%
[6]
  %Inh: 0%
[7]
  %Inh: 21%
S6K1
  %Inh: 0%
SBK1
  %Inh: 5%
SGK2
  %Inh: 0%

## COc1ccc(Nc2nccc(-c3ccc(NC(=O)c4cc5cc(F)ccc5[nH]4)cc3)n2)cc1 [GSK1229496]
[1]
  %Inh: 36%
[2]
  %Inh: 0%
[3]
  %Inh: 20%
[4]
  %Inh: 0%
[5]
  %Inh: 0%
[6]
  %Inh: 20%
[7]
  %Inh: 6%
S6K1
  %Inh: 1%
SBK1
  %Inh: 17%
SGK2
  %Inh: 0%

## CNc1nc(-c2ccc3c(N)n[nH]c3c2)cc(N2C[C@@H](C(=O)Nc3ccccc3)CC[C@H]2C)n1 [GSK2298859]
[1]
  %Inh: 0%
[2]
  %Inh: 0%
[3]
  %Inh: 0%
[4]
  %Inh: 7%
[5]
  %Inh: 3%
[6]
  %Inh: 0%
[7]
  %Inh: 23%
S6K1
  %Inh: 0%
SBK1
  %Inh: 4%
SGK2
  %Inh: 0%

## CC(=O)c1c(C)c2cnc(Nc3ccn(C)n3)nc2n(C2CCCC2)c1=O
[1]
  %Inh: 4%
[2]
  %Inh: 0%
[3]
  %Inh: 0%
[4]
  %Inh: 0%
[5]
  %Inh: 0%
[6]
  %Inh: 0%
[7]
  %Inh: 0%
S6K1
  %Inh: 0%
SBK1
  %Inh: 0%
SGK2
  %Inh: 0%
